From PubChem BioAssay
The full list was thinned out, with hits kept by preference.
Artemis endo inh: blocks endonuclease activity of human Artemis; recombinant Artemis, quenched FAM hairpin cleavage fluorescence; inhibition, % at 10 µM; 30,000 compounds, 0.78% hits;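 active means at 10 µM dose, at least 30% inhibition, measured as corrected fluorescence normalized to stimulator and neutral control wells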
Target sequence (Q96SD1 whole entry, looked up): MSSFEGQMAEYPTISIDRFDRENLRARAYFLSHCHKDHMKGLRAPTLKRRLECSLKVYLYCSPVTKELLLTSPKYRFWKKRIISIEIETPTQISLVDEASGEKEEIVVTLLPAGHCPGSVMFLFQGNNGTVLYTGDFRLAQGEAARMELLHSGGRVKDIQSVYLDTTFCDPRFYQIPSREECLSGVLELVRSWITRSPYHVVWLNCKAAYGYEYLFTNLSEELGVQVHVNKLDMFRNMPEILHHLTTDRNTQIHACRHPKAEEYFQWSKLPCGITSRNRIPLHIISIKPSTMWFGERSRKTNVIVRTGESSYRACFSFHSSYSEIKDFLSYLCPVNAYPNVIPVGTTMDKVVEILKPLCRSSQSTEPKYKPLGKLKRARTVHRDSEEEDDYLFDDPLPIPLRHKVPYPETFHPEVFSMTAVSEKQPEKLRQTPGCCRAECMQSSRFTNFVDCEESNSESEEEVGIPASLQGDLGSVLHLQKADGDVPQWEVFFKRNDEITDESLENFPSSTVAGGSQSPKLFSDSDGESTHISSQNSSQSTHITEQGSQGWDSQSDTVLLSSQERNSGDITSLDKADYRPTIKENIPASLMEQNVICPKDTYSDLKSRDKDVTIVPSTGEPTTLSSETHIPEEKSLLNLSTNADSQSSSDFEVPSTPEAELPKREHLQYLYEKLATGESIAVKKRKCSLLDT
Each line names hits and unclear results; the compound was inactive in the other large screens.

CC1Cc2ccccc2N1C(=O)CSc1nnc2c(n1)[nH]c1ccccc12 (centres undefined)	Artemis endo inh 35.5
O=C(CC1CCCC1)Nc1ccc2c(c1)CCC2	none
COc1cc(-c2nnc(SCC3(c4ccccc4)OCCO3)o2)cc(OC)c1OC	none
CCCn1c(=O)n(C)c(=O)c2c(SCC(=O)NCc3ccco3)nc(C3CC3)nc21	none
C#CCOC(=O)c1ccc(-n2cncn2)nc1	none
CCOc1ccccc1N1CCN(C(=O)C(F)(F)F)CC1	none
CC1(C)CC2(CC(c3cccs3)c3cc(Cl)c(O)cc3O2)NC(=S)N1 (centres undefined)	none
Cc1ccc(N2C(=O)C(Cl)=C(NCc3ccccc3)C2=O)c(C)c1	none
CC(=O)C(Sc1nc(NC(C)(C)C)nc(N(C)C)n1)C(C)=O	none
COc1cccc(-n2c(SCC(=O)N3c4ccccc4CC3C)nnc2-c2ccco2)c1 (centres undefined)	none
CNc1nc(Cl)nc(NC(C)(C)C)n1	none
COC(=O)C(/C=N/OCc1ccc([N+](=O)[O-])cc1)NC(=O)c1cccc(Cl)c1 (centres undefined)	none
C#CCOC(=O)C(NC(=O)c1ccccc1)=C1CCCCC1	none
CCOc1ccc(C(O)C(CN2CCOCC2)c2ccccc2)cc1 (centres undefined)	none
N#Cc1c(NC(=O)CSc2ncnc3sccc23)oc(-c2ccco2)c1-c1ccco1	Artemis endo inh 31.3
O=[N+]([O-])c1ccccc1/C=C/C=N/n1c(-c2ccc(Cl)cc2)n[nH]c1=S	Artemis endo inh 30.5
O=c1c(Cc2ccc(Cl)cc2Cl)c(O)ccn1Cc1ccc(Cl)cc1	none
CCCOC(=O)C(C)n1cnc2sc(C)c(C)c2c1=O (centres undefined)	none
COc1cc(C(=O)NCCOc2cc(C)cc(C)c2)c(Br)c(OC)c1OC	none
COc1ccccc1N1CCN(CC(=O)NCC2CCCO2)CC1 (centres undefined)	none
COc1ccc(CC(=O)NC2=NCCS2)cc1	none
CC(C)N(CCNC(=O)C1CCC(=O)N1Cc1ccc(F)cc1)Cc1ccccc1 (centres undefined)	none
CC1CC(c2ccccc2)n2nc(NC(=O)CCc3ccccc3)nc2N1 (centres undefined)	none
Cn1cccc1/C=N/n1c(-c2ccccc2)n[nH]c1=S	none
CCNC(=O)CSc1ncnc2sccc12	none
COc1cc(C2C(C(C)=O)=C(O)C(=O)N2CCc2ccc(OC)c(OC)c2)ccc1O (centres undefined)	none
Cc1[nH]n2c(=O)c3c(nc2c1-c1ccc(Cl)cc1)CCC3	none
CCC(=O)Nc1ccc(C(=O)Nc2ccc3c(c2)OCO3)cc1	Artemis endo inh 36.3
CCOC(=O)c1c(NC(=O)CSc2nncs2)sc(C)c1C	none
Cc1[nH]c2ccc(Br)cc2c(=O)c1CN1CCOCC1	none
CC(=O)N(Cc1ccc(F)cc1)C1=C(NCc2ccccc2)C(=O)c2ccccc2C1=O	Artemis endo inh 39.3
O=C(Nc1nc2n(n1)C(c1ccccc1)CC(c1ccc(Cl)cc1)N2)c1ccco1 (centres undefined)	Artemis endo inh 31.3
Nc1[nH]n2c(=O)c3c(nc2c1N=Nc1ccc(Cl)cc1)CCCC3	Artemis endo inh 30.4
COc1ccc(Nc2nc(Nc3ccc(OC)cc3)nc(SC3=NCCS3)n2)cc1	Artemis endo inh 79.4
N#Cc1ccsc1NC(=O)CSc1ncnc2ccccc12	none
CC(C)OP(=O)(OC(C)C)C1(O)C(=O)Nc2ccccc21 (centres undefined)	none
CCOC(=O)c1c(NC(=O)CSc2nnc3c(n2)[nH]c2ccccc23)sc2c1CCN(C)C2	Artemis endo inh 42.0
O=C(NCc1ccco1)c1cc(-c2ccccc2)nc2ccccc12	none
CCOc1ccc(C(=O)c2cc([N+](=O)[O-])ccc2Cl)cc1	none
O=C(Oc1ccc([N+](=O)[O-])cc1)c1cc(-c2ccccc2)nc2ccccc12	none
CCOc1cc(C2C(C(=O)c3ccc(C)o3)=C(O)C(=O)N2CCc2ccccc2)ccc1O (centres undefined)	Artemis endo inh 31.8
CCOc1ccccc1N1CN(CC)CNC1=S	Artemis endo inh 54.8
Brc1ccc(-n2cccc2/C=N/n2cnnc2)cc1	none
O=C(Nc1ccc(Cl)cc1)c1ccc2c(c1)OCO2	none
CC1Cc2ccccc2N1C(=O)CSc1nc2c(c(=O)n(C)c(=O)n2C)n1Cc1ccc(F)cc1 (centres undefined)	none
O=c1[nH]c(Cn2nnc(-c3ccccc3)n2)nc2scc(-c3ccccc3)c12	none
O=C(N/N=C/c1ccc([N+](=O)[O-])o1)c1cc(-c2cccc(Br)c2)nc2ccccc12	Artemis endo inh 38.8
O=C(CSCc1ccc(Cl)cc1)NCc1ccc2c(c1)OCO2	none
O=C1c2cccc(Cl)c2C(=O)c2c1cccc2N1CCCC1	none
COc1cc(-n2ccnc2SC)c(Cl)cc1Cl	Artemis endo inh 51.5
Cc1ccccc1Nc1cc2ccccc2c(=O)[nH]1	Artemis endo inh 31.0
CCc1nc(Nc2ccc(OC)c(OC)c2)c2nnn(Cc3ccccc3Cl)c2n1	none
CC1=CC(C)(C)N(C(=O)CSc2nnc(-c3ccc(C)cc3)o2)c2ccc(C)cc21	none
Cc1cccc2cc(=O)[nH]c(C)c12	none
O=C(Nc1ccncc1)c1ccc2c(c1)C(=O)N(C1CCCCC1)C2=O	none
CCOc1ccccc1N1Cc2ccccc2C1	none
CCOC(=O)C1(c2ccccc2)NC(c2ccccc2C)C2C(=O)N(c3ccc4c(c3)OCO4)C(=O)C21 (centres undefined)	none
Cc1ccc(NC(=O)CC2SC(=O)N(c3ccccc3)C2=O)cc1 (centres undefined)	none
Cc1nc(=O)c(-c2ccccc2)c(C)n1-c1ccc(O)c(C(=O)O)c1	none
COc1ccc(Cl)cc1NC(=O)Nc1cccc([N+](=O)[O-])c1C	none
O=C1CC(c2ccccc2)n2nc(NC(=O)C3CCCO3)nc2N1 (centres undefined)	none
CCCCCCOc1ccc(/C(N)=N/O)cc1	none
CCN(CC)S(=O)(=O)c1ccc(N(C)Cc2cccnc2)nc1	none
O=S(=O)(NC1CCCCCC1)c1ccc(Br)s1	none
CCOC(=O)CSc1nnnn1-c1cc(OC)c(Cl)cc1OC	none
CCCCCCCCCCNC(=O)C(=O)Nc1ccccn1	none
COC(=O)c1[nH]c(=O)c2ccccc2c1O	none
CN1c2ccsc2C(O)=C(C(=S)Nc2ccc(F)c(Cl)c2)S1(=O)=O	none
O=C(CCCCCCN1C(=O)c2ccccc2C1=O)N1CCC(c2ccccc2)C1 (centres undefined)	none
CC(=O)N(c1cccc(C)c1)C1SC(=O)N(c2ccccc2)C1=O (centres undefined)	Artemis endo inh 36.8
CCn1c(COc2ccc3c(c2)OCO3)nnc1SCC(=O)c1ccc(Cl)cc1	none
CCOC(=O)c1c(NC(=O)CSc2nnnn2-c2ccccc2)sc2c1CCC(C)C2 (centres undefined)	none
Cc1cccc(NC(=O)CC2SC(=O)N(c3ccccc3)C2=O)c1 (centres undefined)	none
COc1ccc(OC)c(NC(=O)CSC2=NCCS2)c1	none
Cn1c(NCc2ccccc2)cc(=O)n(C)c1=O	none
CCCCCCCCC/C(=N\O)c1ccccn1	Artemis endo inh 35.0
CC(C)(C)Nc1nc(NN)nc(NC(C)(C)C)n1	Artemis endo inh 42.9
O=c1ccc2cc3c([nH]c4ccc(Br)cc43)oc-2c1O	Artemis endo inh 80.9
Cc1[nH]n2c(=O)c3c(nc2c1-c1ccccc1)CCC3	none
COc1cc(Nc2nnc(C)s2)c(Cl)cc1Cl	none
CN1CCN(CCC(=O)Nc2ccc3c(c2)OCO3)CC1	none
CN1CCN(c2ccc([N+](=O)[O-])cc2C(=O)c2ccc(Cl)cc2)CC1	none
COc1ccc(C2C(C(=O)c3ccc(C)o3)=C(O)C(=O)N2c2cc(C)on2)cc1OC (centres undefined)	none
Cc1ccc(-c2n[nH]c(=S)n2/N=C/C=C\c2ccccc2[N+](=O)[O-])cc1	none
O=c1c(O)c(-c2ccc3c(c2)OCO3)oc2ccccc12	none
